According to the supplement of paper PMC10681739:
In all, about 4,100 sequences were measured (“arbitrary fluorescence units”: median about 780, highest 2% from about 22,000 on). For the sample, the highest values were picked, then their nearest neighbours and some sequences at random.

The sequences below were run against T1, ETS1 (UniProt P14921) (assay: ETS1 binding intensity (PBM fluorescence), ETS1 alone (arbitrary fluorescence units); higher = stronger binding). Conditions: ETS1 concentration 1 nM; RUNX1 concentration 0 nM.
T1 sequence: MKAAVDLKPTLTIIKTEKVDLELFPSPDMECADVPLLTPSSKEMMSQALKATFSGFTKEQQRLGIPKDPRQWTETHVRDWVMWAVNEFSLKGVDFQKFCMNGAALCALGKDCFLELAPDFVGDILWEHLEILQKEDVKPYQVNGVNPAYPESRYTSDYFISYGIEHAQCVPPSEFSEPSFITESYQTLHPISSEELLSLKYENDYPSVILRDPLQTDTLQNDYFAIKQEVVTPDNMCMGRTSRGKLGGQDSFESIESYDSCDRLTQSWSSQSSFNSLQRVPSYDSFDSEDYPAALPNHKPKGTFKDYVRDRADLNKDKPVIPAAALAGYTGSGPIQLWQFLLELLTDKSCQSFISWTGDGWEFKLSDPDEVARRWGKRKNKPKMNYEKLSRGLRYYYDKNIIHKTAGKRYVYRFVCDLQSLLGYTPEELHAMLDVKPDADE
Method: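 gcPBM on 36-bp genomic-derived probes (partner site mutated) containing one ETS1 site and no RUNX1 site. Recombinant human ETS1 (1 nM) was incubated alone or with RUNX1 (25 nM) and detected by anti-ETS1 antibody fluorescence. Values are medians over 4 replicate spots (not normalised). The probes sit in constant array flanks that are not printed.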

Row | Sequence | ETS1 binding intensity
1 | TTTCCACTTCCTGTTCTACTTGGGGCTACTGACTCA | 25500
2 | TGACTTCCGGTCCGTAGTGGGGCCTTCGGTGGGAGT | 35800
3 | CTGCACTTCCGGTCAGGCGGTCGGGCTGAGGGGCCC | 36600
4 | TGGAGCTGTTACGGGGTCCGCGGGGAAGTCTTGGCA | 364
5 | ACTTTGTCAGTGTAGTTTTCACATCCTGTCCTAGCT | 2870
6 | TAGGTCACCTCCGCGACACAGCAACGGAAGTAGGGT | 1110
7 | TTTTTTCCGCCTGTAGGGTCACATTGGGGTTGATTG | 2790
8 | CACCCAAGGATATGCTTTTTTTTGGCAAGTCACATC | 604
9 | ATGGAAAGGAAGTCGGTGGGAATCCGCCTCAGCGGT | 1590
10 | CACTTCCTCCTCGGGGGCCTCAGAAAATCACAGGGC | 13200
11 | CGAAGAGGAAACAAAGAAAGGTGCTGTTCTGGCGCC | 506
12 | TTGCATGTAGTTTAGGCTGTAGTTTCCTCCTGTAGT | 534
13 | TCAAGAAAACAGGAAACTCTCAAATCCAAGTTCTGA | 3280
14 | GGTCCAGGAAGACGTCAAGGGCTTGGATTTGTAAAC | 437
15 | CTTAGCGGAAGAGGCGTGACCCAGGCGTACCCCAGG | 1380
16 | CGGCCTCTTCCGGTCACCTGGCCCGTCGCTGTCCCG | 17300
17 | AACTTCCTTCCCGAGAGCCTGAAGCAGCCGTAGGCC | 9120
18 | TGCCGCCTGCAGCACCCTCCCCATTTCCTGGCTGTA | 1190
19 | TGGGGCTCTTCCTGCTTATGTGAGCACAGCACCTTG | 4750
20 | GGCTCTGCCGTCCGCTGACAGGAAGACGCTGACGAC | 973
21 | CCATTCCTACGGCCTTCATTGCTGCATCCGGTGGAG | 2480
22 | TCCGTGAGGTGCAGCAGGTCGGTAGGCGGGAAATGG | 378
23 | CTCGGCCAACGCGTGCTCCACTCGGAAGTGGTGCCG | 457

Row | Sequence | ETS1 binding intensity
24 | TACCGGCGTTAATATAGTAAGGGCGGAAGTTCTCCT | 1190
25 | GCCACACTTCCGGCGGGGCTGCGACTGCAGAGGGGC | 38700
26 | CTAGCTGTGGACAGGAAACGAGTGGATTTTGTGATC | 3740
27 | TGAACTCCGCCCAGCGCGATCCGGAAGCCTAGCGCC | 443
28 | CACTTCCGGGTCGTCAGCTCAGTTCTGCTGTTTCTG | 26000
29 | GACCACTTCCTTTCTGTGTTTTGGGGTTTCACAACT | 11900
30 | CTTTTTGATTTCCTCAAGCATCCCAGAAATACACAG | 2020
31 | TGTGTAATCCCCACGACAACCTAGGAAGTGGGAAAA | 410
32 | CCCAGAGCTTCCGATTGGCTCTTCTGAGGTGGCGGG | 1750
33 | CCGGGACCTCGGCTTGGGCTCACGGCCACTTCCGAC | 393
34 | ATGAGCTATTTCCTGCCTTGTTGTCAGAGCCAGACT | 23500
35 | CGGGAATCCACGGAATTTACTGCCGGAAGTTCGGCG | 2700
36 | GGTCGCTCTGGTGACGGGGGAGGAAATTCTGTCCGT | 512
37 | GGCCAAGAAATCCACTCAGAGGAAATCACAGGCCTG | 439
38 | GCGAGCACTTCCGGTGTGTGAGCCTGCTGTTGCTAC | 32800
39 | TGCGCCAGCGGGAGGGAGCAGTTCCGGGTACGGTGC | 563
40 | GCCGCCGTAGATTCGACACAAAACCCGGAAGGACCC | 530
41 | TACTCTAAAGCACTTCAAACCTCCACTTCCTGCCCC | 2240
42 | AACAGTACTTCCGGGGCAAGTGAGCGCCTACAAGGC | 30400
43 | ACAAAAAAATCACACACCCAACGGAAACCATAGAGA | 669
44 | GGCGGGAGAGGAAGCCGGGCGGCCGAAGCTGCCTGT | 811
45 | GACGGCCGCTTTTGGCGCGGGACTTCCTGCCTGGCC | 3070
46 | CTCAGCGGCAGCAAGCCCCACCCCGGAAGTCGGCTG | 1590

Row | Sequence | ETS1 binding intensity
47 | GCGGAGGGAAGCGGAAATACTTGCAGTGGGGGCGAC | 3700
48 | TGGATAGTGGGACACCTCAACAGGATGTTAGTGAGG | 858
49 | GTCTTACTTCCTGTCCCCGCCCACCTCGACTGTCTT | 22700
50 | GGAGGGGCTGGCCGGAAGTGAACCGAAGAGCACGCT | 16700
51 | GAGCCTGTTGCTTCCGGTTCAGAGCCCACGTGCTGG | 22200
52 | GCAGGACTTCCTGTGTTGTGCTAACCCCAAATTACA | 22100
53 | TCCCGCTTCGGCCAACAGCCGGGCCACTTCCGGGGC | 2910
54 | TGGAAGAGCCCCACGACATGTGCTTCCTGCGTGCTG | 596
55 | AGGACCGGAAGTGCCCGAGGGCGGCCGGAGAACGGT | 45500
56 | GCGGGGCGTGTCCACGCACTTCCGGTTTTCTCGAAA | 28700
57 | CCGAGCGCATTTTACGTGGTGCTGCATTTCCGGTAG | 3930
58 | GCACCACCGGAAGTAGGGCTCAACCTCCGCTCATTT | 24400
59 | GGGACTGCAGTCCCGGGGAGCGCACCGGAAGTTCTC | 4610
60 | GGCCGACGGGAAGTGTAGTCCGGCCTGCAGTCCGGG | 1970
61 | TTATCTGTCGTTCTTTTATGGGGTGGGCTTCCTCTG | 503
62 | TCTGTCGCACATCCGGTGTGAGCTTCGGGGCGGTGG | 22500
63 | TTCGCTCCCTGAATCGCGTCGCTTCCTGAGCCGCGC | 454
64 | AGGGGCAGAGCACAGCACCACCGGAAGTAGGGCTCA | 9450
65 | TCCCAGTTTATGGGAAGGGTTGAGGGAAGTGAGGGG | 531
66 | AGCTTCCTGTTTGGCCTTGCTGATGTCACCCCATTA | 27600
67 | CCTGGGGGGCCGGAAGCCCCGCTTCGGCCCCAGCCC | 2820
68 | TGTCATCCCGGAAACTGATAACAAGACCTCGAGTCA | 4740
69 | TGGCTGTCACTTCCTGTCCCACTGTCGTTCCTGGGA | 20600

Row | Sequence | ETS1 binding intensity
70 | CGGGCACGTCCTACGGCAGCAACGTCCGCCGCGCCG | 540
71 | CGTGTGAGGGGGCGCAAGGCAGCGGCAGCTTCCGCC | 830
72 | GGGGACCGGAAAGGGAGGGGTGGGCCGTAGGCGCCG | 4430
73 | AGTTTCCTGAACTCAGAGCACAGTTCTGGTGCAGAA | 6300
74 | CCTGAGCGCCCGGAAGGAAGGCTGGGGTAGGTTGTC | 756
75 | GCTCGTTTGGGGTTACTGACATCCGGCCTTCATTTC | 5140
76 | CGGGTTAAACAGCAGCCGCGCCCACACTTCCGGGGT | 2120
77 | GGTGACGTCAACGCGTTCACCAGCCCGGAAGTGCGC | 1230
78 | GAAGTCACATCCTGTCTGTTGGGGCAGGGCACAGAG | 23500
79 | CCAGAGGGCGGAAGTGGGAGCTGCGACGGCGCTCCC | 7030
80 | GCCTGCGCTCTTTCCGGTAGCCAGAGCCTCGTCTAA | 8280
81 | CCTCTGCCCAACCCCAATTTTCCCTTCCTCCGCCTT | 543
82 | TCCCCACACTTCCGGCCCCGCGCGCACAGCCGCACC | 25400
83 | CTCCCACATCCGAAGCGGCGCAACTCACAACAGCCT | 1140
84 | ACAACTTCCTGTGGGATTTTTGGTGTCTACGGCTCA | 37400
85 | GAGGGCTGCTTCCTGCTCTGTGGAGGCCGCTGAGGG | 6710
86 | CCATTGGCGGGCGGCTTGAATGACGGAAGTGACGGC | 872
87 | CTCCCCCAGCACATCCTCTGCCACTGCTGCCTTTCC | 1720
88 | CTCCGCTGTCCCCTGCAGGCACCGAGGGCGGAACCA | 347
89 | TGGTGCCAAACATCCGCTAGCCAGAGAAAAACCGAC | 6500
90 | CCAGACCCGGCGGAACTACCGTGCCCTCAAGGCAGC | 477
91 | GCCACCTTACGACAGCTGTACAGAGCTTCCTTTAGC | 390
92 | CGTTTCCTGTCTGGGACTGCGCCCACGCGATCACGT | 38800

Row | Sequence | ETS1 binding intensity
93 | CTTTTTGGTCTGCCAGGCACGGATTTCCGCCCACTC | 1270
94 | GCCACTTCCGGTCACTCCCCTCAGCGGCCTCGCGCT | 39600
95 | TATCAGCTTCCGACGTGCCCCTCGGTATCTGGACTA | 1600
96 | GACAAGATTGCAGGTGGCAACCCCATCCGGTTTGTT | 1400
97 | TGCTTCCCGTCCGTGTCGCGGCCCTGGGGTTGGCGG | 8550
98 | CAGCTGCAGGCCTGGGTGTACGGAGCCCGGAACAGG | 567
99 | CACGGAGCCACTTCCGGCGGCTGTGAGCGCAAAACC | 35500
100 | CCGACCCCAGCTTCCCGGGGTTGAGGCCCTGCCTCC | 462
101 | GTGCAACTGCTGTAAAAATAGGAAGTGGGGGAGGAG | 861
102 | CTTGACTTAACTACAAGACAGGATGGGTTGATGAAG | 426
103 | CGGGACTTCCTGTCTTCCCTGTCGCGGAGCTCTGAA | 27000
104 | CGTGTCCACGGGGACCGAAAGTGGCGTCCGGCGCAA | 354
105 | TCGCTTCCGGTGTCGGTTACAGACTGGGGTTGCCAT | 30000
106 | AAGGTCGAGGTCTCGGCTTCCCCGGAACTTTTTGCT | 295
107 | AGCGCTTCCTGGCTCCGGCCCCGCCCCTGCAGTCGG | 6440
108 | TCCCTCCTTCCGCTCTGGTTTTGGGGTTGCTTGCTG | 6220
109 | ACTTGACTTCCTGTGGGGTGTCTGGTGTCTGCACTT | 11700
110 | AGACGGGACCGGAAGCCGGGCCGTAGGCGGCCGGGC | 12100
111 | CTCAGACCCTCAGTGAGGTCTGACGTCATTTCCTGC | 734
112 | GGCAGGAAAGAGCTGATGCATTTCAACAGCAGCCTG | 477
113 | GCCCACGCCGCTGGGAGGTGAGACTGAAGGAAGCAC | 402
114 | GTCCAACAGCAGCCAGGCAAGCACATCCTGCCCCAC | 1980
